Inconclusive results are not listed. Calls of active or inactive are those of the source. Unless noted, calls follow the shape of the full dose curve.
How the values were obtained:
[1] = qHTS assay to identify small molecule agonists of the vitamin D receptor (VDR) signaling pathway - cell viability counter screen (AID 743224; active = well fitted curve in the direction sought with a large enough effect in the repeat runs; an effect the other way counts as inactive or inconclusive; also: nearly all actives have a fitted effect of over 50% in size; also: potency is read from the fitted curve at half-maximal effect; as to activity change, negative = cytotoxicity: series mostly up to about 63 µM; % is scaled to controls: 0 for no effect and ±100 for the full control effect)
Method in brief: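 Plated VDR-bla cells (4 h, 37C) received compound, incubated 16 h, then LiveBLAzer substrate 2 h RT; CellTiter-Glo added afterwards, luminescence read at 30 min.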

[2] = qHTS assay to identify small molecule antagonists of the vitamin D receptor (VDR) signaling pathway - cell viability counter screen (AID 743225; active = well fitted curve in the direction sought with a large enough effect in the repeat runs; an effect the other way counts as inactive or inconclusive; also: nearly all actives have a fitted effect of over 50% in size; also: potency is read from the fitted curve at half-maximal effect; as to viability change, negative = cytotoxic: % is scaled to controls: 0 for no effect and ±100 for the full control effect)
Method in brief: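 In this counter screen, VDR-bla HEK 293T cells receive test compound plus 3 nM final calcitriol for 16 h at 37C. Room-temperature steps of 2 h with the beta-lactamase substrate, then 30 min with CellTiter-Glo, precede the luminescence read.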

[3] = qHTS assay to identify small molecule agonists of the NFkB signaling pathway - cell viability counter screen (AID 1159515); also: series mostly up to about 61 µM; % is scaled to controls: 0 for no effect and ±100 for the full control effect; nearly all actives have a fitted effect of over 55% in size
Method in brief: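 Using the same wells as the NFkB reporter read, ME-180 NFkB-bla cells given compounds for 5 hr were assessed for viability via CellTiter-Glo, with luminescence taken after a 30 min room-temperature incubation.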

[4] = qHTS assay to identify small molecule agonists of the endoplasmic reticulum stress response signaling pathway (AID 1159516; active = well fitted activation curve with a large enough effect in the signal ratio in the repeat runs, not every such curve was filed as active; the % refers to the signal ratio; also: potency is read from the fitted curve at half-maximal effect; as to activation: % is scaled to controls: 0 for no effect and ±100 for the full control effect)
Method in brief: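 An ESRE-bla HeLa cell assay: compounds were pin-transferred from DMSO onto overnight-plated cells and left 5 hr at 37 C. Substrate was then loaded for 2 hr at room temperature before reading fluorescence at 460 nm and 530 nm.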

[5] = qHTS assay to identify small molecule agonists of the endoplasmic reticulum stress response signaling pathway - cell viability counter screen (AID 1159517);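 also: HeLa cells carrying an ER stress response element beta-lactamase reporter; series mostly up to about 61 µM; % is scaled to controls: 0 for no effect and ±100 for the full control effect; nearly all actives have a fitted effect of over 50% in size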
Method in brief: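 Luminescence readout: CellTiter-Glo, 30 min RT, same wells as the ESRE-bla reporter read. HeLa ESRE-bla, 1,500 cells/well, o/n 37 C; cpd 5 hr 37 C/5% CO2.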

[6] = qHTS assay to identify small molecule antagonists of the retinoid-related orphan receptor gamma (ROR-gamma) signaling pathway - cell viability counter screen (AID 1159520; active = well fitted curve in the direction sought with a large enough effect in the repeat runs; an effect the other way counts as inactive or inconclusive; also: nearly all actives have a fitted effect of over 50% in size; also: potency is read from the fitted curve at half-maximal effect)
Method in brief: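 Tet-on ROR gamma CHO cells (1,000/well) were plated 4 hr, given compounds in DMSO for 2 hr at 37 C, then induced with 1 uM final doxycycline for 16 hr. Viability was read as ATP by CellTiter-Glo luminescence after 30 min.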

[7] = target: Nuclear receptor ROR-gamma (Homo sapiens) (UniProt P51449); assay: qHTS assay to identify small molecule antagonists of the retinoid-related orphan receptor gamma (ROR-gamma) signaling pathway (AID 1159521; active = well fitted curve in the direction sought with a large enough effect in the repeat runs; an effect the other way counts as inactive or inconclusive; also: nearly all actives have a fitted effect of over 50% in size; also: potency is read from the fitted curve at half-maximal effect)
Method in brief: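 Screening format: cell-based luciferase reporter in CHO cells with doxycycline-inducible RORγ. Compound pre-exposure lasts 2 h, doxycycline is 1 uM final, induction runs 16 h at 37 C, and ONE-Glo luminescence is read.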

[8] = qHTS assay to identify small molecule agonists of the AP-1 signaling pathway - cell viability counter screen (AID 1159525); also: nearly all actives have a fitted effect of over 55% in size
Method in brief: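 ME-180 AP-1-bla, 2500 cells/well, Opti-MEM + 0.5% dialyzed FBS; overnight 37 °C; cpd 15-pt titration, 5 h 37 °C; CellTiter-Glo 30 min RT; luminescence read; normalised to TOAB and DMSO controls.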

[9] = target: Retinoic acid receptor RXR-alpha (Homo sapiens) (UniProt P19793); assay: qHTS assay to identify small molecule agonists of the RXR signaling pathway (AID 1159527); also: % is scaled to controls: 0 for no effect and ±100 for the full control effect; nearly all actives have a fitted effect of over 35% in size
Retinoic acid receptor RXR-alpha (Homo sapiens), sequence (P19793 whole entry, looked up): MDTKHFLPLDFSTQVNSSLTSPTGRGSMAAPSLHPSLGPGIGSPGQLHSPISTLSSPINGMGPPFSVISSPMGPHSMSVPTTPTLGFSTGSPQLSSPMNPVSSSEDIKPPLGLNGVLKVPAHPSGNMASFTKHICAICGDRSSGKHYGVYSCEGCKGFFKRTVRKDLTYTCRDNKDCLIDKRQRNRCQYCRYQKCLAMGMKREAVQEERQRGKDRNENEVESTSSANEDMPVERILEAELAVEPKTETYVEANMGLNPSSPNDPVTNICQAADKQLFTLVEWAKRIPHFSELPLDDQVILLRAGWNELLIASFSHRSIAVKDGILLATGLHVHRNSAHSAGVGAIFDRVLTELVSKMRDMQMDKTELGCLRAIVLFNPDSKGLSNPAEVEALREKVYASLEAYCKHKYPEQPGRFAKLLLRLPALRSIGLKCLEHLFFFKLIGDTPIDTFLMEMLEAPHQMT
Method in brief: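 Fluorescence ratio readout (460 vs 530 nm) from GeneBLAzer RXR-alpha HEK 293T cells after 16 hr compound treatment; cells seeded 5 hr beforehand in low-serum, charcoal-stripped medium.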

[10] = qHTS assay to identify small molecule agonists of the AP-1 signaling pathway (AID 1159526); also: % is scaled to controls: 0 for no effect and ±100 for the full control effect

CC(C)c1cccc(C(C)C)c1NC(=O)NS(=O)(=O)c1cc(C(C)(C)O)co1
inactive: Potency [1] | Potency [2] | Potency [3] | Potency [4] | outcome [5] | Potency [6] | Potency [7] | Potency [8]

CC(=O)O[C@H]1C[C@@H]2CC[C@@H]3[C@H](CC[C@@]4(C)[C@H]3C[C@H]([N+]3(C)CCCCC3)[C@@H]4OC(C)=O)[C@@]2(C)C[C@@H]1N1CCCCC1
inactive: Potency [1] | Potency [2] | Potency [3] | Potency [4] | outcome [5] | Potency [6] | Potency [7] | Potency [8] | Potency [9]

CCN(CC)C(C)CN1c2ccccc2Sc2ccccc21 (stereo not drawn)
inactive: Potency [1] | Potency [2] | Potency [3] | Potency [4] | outcome [5] | Potency [6] | Potency [7] | Potency [8] | Potency [9]

CCCCOC(=O)c1ccccc1C(=O)OCC(CC)CCCC (stereo not drawn)
inactive: Potency [1] | Potency [2] | Potency [3] | Potency [4] | outcome [5] | Potency [6] | Potency [7] | Potency [8]

CCOC(=O)[C@H](CCc1ccccc1)N[C@H]1CCc2ccccc2N(CC(=O)O)C1=O
active: Potency [1] 21.1 µM | Potency [2] 21.3 µM | Potency [4] 21.3 µM
inactive: Potency [3] | outcome [5] | Potency [6] | Potency [7] | Potency [8] | Potency [9]

CN1CCC(=C2c3ccccc3CCc3sccc32)CC1
inactive: Potency [1] | Potency [3] | Potency [4] | outcome [5] | Potency [6] | Potency [7] | Potency [8] | Potency [9]

CC(=O)N(O)CCCCCNC(=O)CCC(=O)N(O)CCCCCNC(=O)CCC(=O)N(O)CCCCCN
inactive: Potency [1] | Potency [2] | Potency [3] | Potency [4] | outcome [5] | Potency [6] | Potency [7] | Potency [8] | Potency [9]

CC(=O)CC(=O)c1ccccc1
inactive: Potency [1] | Potency [2] | Potency [3] | Potency [4] | outcome [5] | Potency [6] | Potency [8]
active: Potency [7] 6.9 µM

CC[C@]12CCCN3CCc4c(n(c5ccccc45)C(=O)C1)[C@@H]32
inactive: Potency [1] | Potency [2] | Potency [3] | Potency [4] | outcome [5] | Potency [6] | Potency [7] | Potency [8] | Potency [9]

Cc1occc1S
inactive: Potency [1] | Potency [2] | Potency [3] | Potency [4] | outcome [5] | Potency [6] | Potency [7] | Potency [8]

NC[C@H]1O[C@H](O[C@H]2[C@H](O)[C@@H](O[C@H]3O[C@H](CO)[C@@H](O)[C@H](N)[C@H]3O)[C@H](N)C[C@@H]2N)[C@H](O)[C@@H](O)[C@@H]1O
inactive: activity change, negative = cytotoxicity [1] -10.2% [at 5.95 µM] | activity, negative = cytotoxic [3] -4.89% [at 6.95 µM] | activation [4] -2.16% [at 6.95 µM] | activity change, negative = cytotoxicity [5] -9.96% [at 6.95 µM] | activity, negative = cytotoxicity [6] 1.78% [at 8.39 µM] | viability change, negative = cytotoxic [8] -4.71% [at 6.97 µM] | activation [9] 3.4% [at 6.98 µM]

c1ccc(OCc2ccc(CCCN3CCOCC3)cc2)cc1
inactive: Potency [1] | Potency [3] | Potency [4] | outcome [5] | Potency [6] | Potency [8] | Potency [10]

N=C(N=C(N)N)N1CCOCC1
inactive: Potency [1] | Potency [2] | Potency [3] | Potency [4] | outcome [5] | Potency [6] | Potency [8] | Potency [10] | Potency [9]

CN(C)C/C=C(/c1ccc(Br)cc1)c1cccnc1
inactive: Potency [1] | Potency [2] | Potency [3] | Potency [4] | outcome [5] | Potency [6] | Potency [8] | Potency [10] | Potency [9]

C=C(C)C(=O)OCCOc1ccccc1
inactive: Potency [2] | Potency [3] | Potency [4] | outcome [5] | Potency [6] | Potency [8] | Potency [9]

C=C(C)C(=O)OCCN(C)C
inactive: Potency [1] | Potency [2] | Potency [3] | Potency [4] | outcome [5] | Potency [6] | Potency [8] | Potency [10]

CC(=O)OCCc1ccccc1
inactive: Potency [1] | Potency [3] | Potency [4] | outcome [5] | Potency [6] | Potency [8] | Potency [10]

CCN(CC)CCOC(=O)C1(c2ccccc2)CCCC1
inactive: Potency [1] | Potency [2] | Potency [3] | Potency [4] | outcome [5] | Potency [6] | Potency [8] | Potency [10] | Potency [9]

O=[N+]([O-])c1cc[n+]([O-])cc1
inactive: Potency [2] | Potency [3] | Potency [4] | outcome [5] | Potency [6] | Potency [8]

Cn1c(N)nc2nc[nH]c2c1=O
inactive: Potency [1] | Potency [2] | Potency [3] | Potency [4] | outcome [5] | Potency [6] | Potency [8]

O=C1Nc2cc(Cl)ccc2Oc2ccccc21
inactive: Potency [1] | Potency [2] | Potency [3] | Potency [4] | outcome [5] | Potency [6] | Potency [8] | Potency [9]

O=c1c2ccccc2nnn1CCl
inactive: Potency [1] | Potency [2] | Potency [3] | Potency [4] | outcome [5] | Potency [6] | Potency [8] | Potency [10] | Potency [9]

COc1cc(C(C)(C)C)c(O)c(C(C)(C)C)c1
inactive: Potency [3] | Potency [4] | outcome [5] | Potency [6] | Potency [8]

C=C(C)C(=O)OC(C)C
inactive: Potency [2] | Potency [3] | Potency [4] | outcome [5] | Potency [6] | Potency [8] | Potency [9]

Cl/C(=C\n1cncn1)c1ccc(Cl)cc1Cl
inactive: Potency [1] | Potency [2] | Potency [3] | Potency [4] | outcome [5] | Potency [6] | Potency [8]

CC(C)(C)c1cc(O)c(C(C)(C)C)cc1O
inactive: Potency [1] | Potency [3] | outcome [5] | Potency [8] | Potency [10]
active: Potency [4] 5.49 µM | Potency [6] 48.6 µM

COC(=O)C(C)=O
inactive: Potency [1] | Potency [2] | Potency [3] | Potency [4] | outcome [5] | Potency [6] | Potency [8] | Potency [10] | Potency [9]

Reference: PubChem BioAssay (Tox21)
